# According to PubChem BioAssay (NCATS):
# Results filed as inconclusive are left out. The list shows a part of the results. Entries that show only a call come without a potency. The source made the active and inactive calls. Unless noted, calls come from the whole dose curve; as a rule, active = well fitted curve in the direction sought with a large enough effect; inconclusive = small, poorly fitted or top-dose-only effect, or another doubt; inactive = no such curve, though single readings can be large; an effect the other way counts as inactive or inconclusive.
# Tests used:
# [1] = molecular target: Mitogen-activated protein kinase 10 (Mus musculus) (UniProt Q61831); assay: JNK3 AlphaScreen Assay (AID 530; active = well fitted curve in either direction with a large enough effect, not every such curve was filed as active;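 note: kinase came from lysate of stimulated human HepG2 cells; signal reports phosphorylation of biotinylated GST-cJun 1-79 at Ser73 with 10 µM ATP; series mostly up to about 57 µM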)
# Outline: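 Room-temperature AlphaScreen kinase assay; pre-activated HepG2 lysate as JNK3 source, biotin-GST-cJun(1-79) substrate, 10 uM ATP, compound 15 min preincubation.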
# [2] = molecular target: Cytochrome P450 3A4 (Homo sapiens) (UniProt P08684); assay: qHTS Assay for Activators of Cytochrome P450 3A4 (AID 885); note: nearly all actives have a fitted effect of over 65% in size
# Outline: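 Quantitative HTS format: compounds preincubated with 20nM human CYP3A4 and Luciferin-PPXE substrate at KM, reaction started by NADPH regeneration, stopped after 60 min, luciferase luminescence read 20 min later.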
# [3] = molecular target: Lethal(3)malignant brain tumor-like protein 1 (Homo sapiens) (UniProt Q9Y468); assay: qHTS Assay for the Inhibitors of L3MBTL1: Hit Validation (AID 540279); settings: L3MBTL1 methyl-lysine binding inhibition, biochemical qHTS; note: potency is the fitted concentration of half-maximal effect; nearly all actives have a fitted effect of over 70% in size
# Outline: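 AlphaScreen displacement: 50 nM L3MBTL1 bound to 75 nM biotin-H3K9me1 peptide for 30 min, compound added for 30 min at room temperature, then beads at 10 ug/mL final for 30 min in the dark. Cefsulodin titration served as intraplate control.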
# [4] = molecular target: DNA polymerase iota (Homo sapiens) (UniProt Q9UNA4); assay: qHTS for Inhibitors of Polymerase Iota: Confirmatory Assay for Cherry-picked Compounds (AID 720496); settings: Pol iota primer extension, TAMRA/BHQ fluorescence; note: potency is the fitted concentration of half-maximal effect
# Outline: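 Read-out is TAMRA fluorescence (525 nm excitation, 598 nm emission) at 0 and 10 min. It reflects strand displacement from a BHQ-2-quenched template by 10 nM Pol iota, with 50 nM final substrate after 15 min compound preincubation.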
# [5] = molecular target: DNA polymerase eta (Homo sapiens) (UniProt Q9Y253); assay: qHTS for Inhibitors of Polymerase Eta: Confirmatory Assay for Cherry-picked Compounds (AID 720502); settings: Pol eta primer extension, TAMRA/BHQ fluorescence, 10 min; note: potency is the fitted concentration of half-maximal effect
# Outline: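 Human Pol eta at 10 nM was preincubated with compound for 15 min at room temperature. Reaction was started with TAMRA/BHQ-2-labelled primer-template substrate (50 nM final), with fluorescence read at 0 and 10 min (ex 525, em 598 nm).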
# [6] = molecular target: RecQ-like DNA helicase BLM (Homo sapiens) (UniProt P54132); assay: qHTS for Inhibitors of WRN Helicase: BLM Helicase Counterscreen for WRN Inhibitors (AID 720503); note: nearly all actives have a fitted effect of over 60% in size
# Outline: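 Steps: compounds added to 1 nM BLM in pH 8.0 Tris buffer with 2 mM MgCl2; 15 min room-temperature incubation; substrates added (100 nM DNA, 2 mM ATP final); discontinuous kinetic fluorescence measurement, reads spaced 15 min.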
# [7] = molecular target: DNA dC->dU-editing enzyme APOBEC-3G (Homo sapiens) (UniProt Q9HC16); assay: qHTS for inhibitors of Vif-A3G interactions: Validation (AID 588379)
# Outline: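 HeLa cells stably expressing Vif and A3G-eYFP, 700 cells/well, incubated overnight at 37 deg C, then exposed to compound overnight at 37 deg C. Inhibition of Vif-mediated degradation read as increased yellow fluorescence (Ex 488/Em 500-530) by laser-scanning cytometry.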
# [8] = qHTS Assay for the Inhibitors of L3MBTL1: Hit Validationin AlphaScreen Counterscreen (AID 602224)
# Outline: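 Using a biotin-His6 bridge (1 nM) between streptavidin donor and Ni-chelate acceptor beads at 10 ug/mL each, hit compounds were checked for assay-technology artifacts; activity here flags false positives from the primary screen.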
# [9] = molecular target: Cytochrome P450 3A4 (Homo sapiens) (UniProt P08684); assay: qHTS Assay for Inhibitors and Substrates of Cytochrome P450 3A4 (AID 884); note: nearly all actives have a fitted effect of over 50% in size; note: potency is the fitted concentration of half-maximal effect
# Outline: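 20 nM human CYP3A4 with 25 uM Luciferin-PPXE (at KM) in 200 mM KPO4, preincubated 10 min with compound; NADPH regeneration started a 60 min RT reaction. Luciferin detected by luminescence, normalized to 57 uM ketoconazole as full inhibition.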
# [10] = molecular target: Luciferin 4-monooxygenase (Photinus pyralis) (UniProt P08659); assay: Biochemical firefly luciferase enzyme assay for NPC (AID 624030);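 note: purified P. pyralis luciferase at 10 nM with luciferin and ATP substrate; series mostly up to about 59 µM; nearly all actives have a fitted effect of over 70% in size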
# Outline: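 Direct inhibition of firefly luciferase enzyme (10 nM final, 50 mM Tris Acetate) assessed by luminescence within 5 minutes. Percent activity scaled between DMSO and PTC124 positive control, with concentration-effect curves classified by fit quality and response.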
# Sequence of Cytochrome P450 3A4 (Homo sapiens) (P08684 whole entry, looked up): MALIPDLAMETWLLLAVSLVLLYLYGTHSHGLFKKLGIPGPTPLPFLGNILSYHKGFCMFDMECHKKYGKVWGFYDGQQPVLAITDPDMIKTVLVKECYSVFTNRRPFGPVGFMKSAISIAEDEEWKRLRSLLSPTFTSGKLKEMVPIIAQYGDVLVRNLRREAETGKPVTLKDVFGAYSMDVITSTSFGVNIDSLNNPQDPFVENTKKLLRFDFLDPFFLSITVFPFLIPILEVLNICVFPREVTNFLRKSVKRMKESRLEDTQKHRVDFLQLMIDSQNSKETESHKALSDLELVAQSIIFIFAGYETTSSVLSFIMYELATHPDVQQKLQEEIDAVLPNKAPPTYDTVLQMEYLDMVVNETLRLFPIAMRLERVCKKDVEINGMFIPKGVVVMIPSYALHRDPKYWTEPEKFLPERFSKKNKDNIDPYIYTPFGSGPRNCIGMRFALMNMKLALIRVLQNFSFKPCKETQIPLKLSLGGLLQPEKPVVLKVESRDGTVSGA
# Sequence of DNA dC->dU-editing enzyme APOBEC-3G (Homo sapiens) (Q9HC16 whole entry, looked up): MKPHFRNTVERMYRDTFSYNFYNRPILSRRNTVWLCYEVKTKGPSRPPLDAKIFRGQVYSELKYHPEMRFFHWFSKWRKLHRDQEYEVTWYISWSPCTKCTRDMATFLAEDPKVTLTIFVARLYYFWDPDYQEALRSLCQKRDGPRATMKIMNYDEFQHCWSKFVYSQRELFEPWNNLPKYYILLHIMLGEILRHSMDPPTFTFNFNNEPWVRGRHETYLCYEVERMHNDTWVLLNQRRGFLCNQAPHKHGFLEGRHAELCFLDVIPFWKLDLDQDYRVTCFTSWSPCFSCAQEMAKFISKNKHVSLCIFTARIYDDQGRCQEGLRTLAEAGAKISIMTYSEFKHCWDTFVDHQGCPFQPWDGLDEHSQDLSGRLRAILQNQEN
# Sequence of Lethal(3)malignant brain tumor-like protein 1 (Homo sapiens) (Q9Y468 whole entry, looked up): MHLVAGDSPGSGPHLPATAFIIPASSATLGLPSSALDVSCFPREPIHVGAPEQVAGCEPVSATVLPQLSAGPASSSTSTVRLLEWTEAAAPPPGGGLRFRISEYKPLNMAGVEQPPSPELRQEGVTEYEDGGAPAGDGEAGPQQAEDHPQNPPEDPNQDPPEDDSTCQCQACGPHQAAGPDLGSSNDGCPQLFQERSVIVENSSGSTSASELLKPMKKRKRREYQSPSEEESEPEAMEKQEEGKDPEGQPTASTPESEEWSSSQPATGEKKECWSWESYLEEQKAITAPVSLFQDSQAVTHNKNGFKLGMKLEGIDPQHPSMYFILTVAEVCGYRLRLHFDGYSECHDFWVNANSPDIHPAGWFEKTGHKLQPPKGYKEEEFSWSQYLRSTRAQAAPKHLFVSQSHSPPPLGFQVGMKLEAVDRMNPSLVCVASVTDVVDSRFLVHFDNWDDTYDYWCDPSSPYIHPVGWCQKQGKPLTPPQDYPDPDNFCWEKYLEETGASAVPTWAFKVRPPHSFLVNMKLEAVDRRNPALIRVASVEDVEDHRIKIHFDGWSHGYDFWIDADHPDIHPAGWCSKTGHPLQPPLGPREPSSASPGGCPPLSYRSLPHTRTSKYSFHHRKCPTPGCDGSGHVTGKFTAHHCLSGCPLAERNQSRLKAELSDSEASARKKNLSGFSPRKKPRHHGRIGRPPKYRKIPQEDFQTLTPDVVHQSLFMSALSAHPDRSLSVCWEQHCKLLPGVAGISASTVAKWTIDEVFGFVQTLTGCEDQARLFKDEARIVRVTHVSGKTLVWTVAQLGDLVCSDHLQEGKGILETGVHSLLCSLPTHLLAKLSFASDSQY
# Sequence of DNA polymerase eta (Homo sapiens) (Q9Y253 whole entry, looked up): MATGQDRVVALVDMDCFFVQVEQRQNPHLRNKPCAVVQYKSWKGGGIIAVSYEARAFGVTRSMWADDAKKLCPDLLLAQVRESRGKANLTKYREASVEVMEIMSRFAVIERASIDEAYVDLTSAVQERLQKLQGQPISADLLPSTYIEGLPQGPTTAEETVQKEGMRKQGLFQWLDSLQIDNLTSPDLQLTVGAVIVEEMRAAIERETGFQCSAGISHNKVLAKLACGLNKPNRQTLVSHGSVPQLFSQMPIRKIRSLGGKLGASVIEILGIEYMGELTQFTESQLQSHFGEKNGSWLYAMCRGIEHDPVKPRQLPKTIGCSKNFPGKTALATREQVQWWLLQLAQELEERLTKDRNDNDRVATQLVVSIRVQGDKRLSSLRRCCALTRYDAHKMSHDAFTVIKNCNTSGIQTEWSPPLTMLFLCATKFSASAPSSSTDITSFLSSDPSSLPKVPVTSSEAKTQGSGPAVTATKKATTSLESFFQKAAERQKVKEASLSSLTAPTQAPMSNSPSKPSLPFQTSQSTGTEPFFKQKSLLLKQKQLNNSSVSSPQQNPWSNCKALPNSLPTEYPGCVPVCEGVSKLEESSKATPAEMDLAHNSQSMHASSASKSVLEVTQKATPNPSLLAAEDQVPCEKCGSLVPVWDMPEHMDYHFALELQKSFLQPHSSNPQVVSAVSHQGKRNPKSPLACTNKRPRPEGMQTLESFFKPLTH
# Sequence of DNA polymerase iota (Homo sapiens) (Q9UNA4 whole entry, looked up): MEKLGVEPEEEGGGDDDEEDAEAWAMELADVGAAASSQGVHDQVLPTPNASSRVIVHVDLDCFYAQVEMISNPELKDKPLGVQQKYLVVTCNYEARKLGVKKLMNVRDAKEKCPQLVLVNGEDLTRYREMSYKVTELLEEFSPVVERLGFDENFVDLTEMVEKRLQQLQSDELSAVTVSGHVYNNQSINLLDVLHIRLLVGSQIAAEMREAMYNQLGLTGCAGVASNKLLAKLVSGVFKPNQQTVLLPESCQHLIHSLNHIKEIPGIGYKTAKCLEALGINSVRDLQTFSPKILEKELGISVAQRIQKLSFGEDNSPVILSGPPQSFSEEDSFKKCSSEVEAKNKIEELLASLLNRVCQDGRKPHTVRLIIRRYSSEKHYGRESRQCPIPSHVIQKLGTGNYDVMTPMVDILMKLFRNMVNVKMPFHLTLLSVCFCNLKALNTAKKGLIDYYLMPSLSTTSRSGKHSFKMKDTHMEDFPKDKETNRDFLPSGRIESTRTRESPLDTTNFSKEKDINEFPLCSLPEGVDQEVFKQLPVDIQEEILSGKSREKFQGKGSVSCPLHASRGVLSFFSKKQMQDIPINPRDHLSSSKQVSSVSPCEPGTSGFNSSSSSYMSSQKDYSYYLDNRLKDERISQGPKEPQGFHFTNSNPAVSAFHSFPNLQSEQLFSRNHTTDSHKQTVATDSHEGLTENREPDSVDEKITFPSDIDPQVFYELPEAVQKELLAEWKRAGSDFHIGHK
# Sequence of Luciferin 4-monooxygenase (Photinus pyralis) (P08659 whole entry, looked up): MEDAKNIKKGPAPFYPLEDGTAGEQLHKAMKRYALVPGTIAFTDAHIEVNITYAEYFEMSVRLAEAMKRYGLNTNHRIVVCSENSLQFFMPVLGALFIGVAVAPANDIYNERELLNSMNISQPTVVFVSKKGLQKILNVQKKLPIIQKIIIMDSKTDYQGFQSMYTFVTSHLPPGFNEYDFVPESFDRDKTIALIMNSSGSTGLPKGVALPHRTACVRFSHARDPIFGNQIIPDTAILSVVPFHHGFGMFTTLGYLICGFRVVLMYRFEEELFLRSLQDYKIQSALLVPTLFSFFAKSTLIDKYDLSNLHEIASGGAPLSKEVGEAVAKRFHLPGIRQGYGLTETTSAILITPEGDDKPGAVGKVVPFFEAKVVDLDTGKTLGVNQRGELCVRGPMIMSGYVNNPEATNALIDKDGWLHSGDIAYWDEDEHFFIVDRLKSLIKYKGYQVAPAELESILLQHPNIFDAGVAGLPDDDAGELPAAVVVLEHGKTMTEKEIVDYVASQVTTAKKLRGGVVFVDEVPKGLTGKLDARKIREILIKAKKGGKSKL
compound,measurement,setting,value
COC(=O)CNC(=O)C1(C)C=CC2(CCCCC2)N1C(C)=O (centres undefined),outcome,[1],inactive
same,Potency,[2],inactive
COC(=O)c1ccc(C(/C=C/[C@@H](C)C(=O)N(C)C)NC(=O)OCc2ccccc2)cc1 (some centres undefined),outcome,[1],inactive
same,Potency,[2],inactive
CSc1nnc(SCc2nc3sc(C(=O)O)c(C)c3c(=O)[nH]2)s1,Potency,[3],0.532 µM (active)
same,Potency,[4],18.9 µM (active)
same,Potency,[5],5.36 µM (active)
same,Potency,[6],inactive
CC(=O)N1CC=CC1(C)C(=O)NCC1CC1 (centres undefined),outcome,[1],inactive
same,Potency,[2],inactive
COC(=O)N1[C@H](C)C=C[C@]1(Cc1ccccc1)C(=O)NCc1ccc(C)o1,outcome,[1],inactive
same,Potency,[2],inactive
CC1C(=O)OC2CC34C5CC(C(C)(C)C)C36C(OC(=O)C6O)OC4(C(=O)O5)C21O (centres undefined),Potency,[7],inactive
CCCCCCN(C(=O)CCCCCN1C(=O)NC(c2ccc(-c3ccccc3)cc2)C(C(=O)OCc2ccccc2)=C1C)C(C(=O)NCCCC)c1ccccc1 (centres undefined),outcome,[1],inactive
same,Potency,[2],inactive
CNC(=O)[C@@H]1C[C@H]1[C@@H](NC(=O)CNC(=O)OCc1ccccc1)c1ccccc1,outcome,[1],inactive
same,Potency,[2],inactive
C1CCN2CC3CC(CN4CCCC[C@@H]34)C2C1 (some centres undefined),Potency,[7],inactive
CC(C)c1ccc2c(c1)CC[C@@H]1[C@@](C)(CN)CCC[C@]21C,Potency,[7],inactive
CC1(C)S[C@H]2[C@@H](NC(=O)C(N)c3ccccc3)C(=O)N2[C@H]1C(=O)O (some centres undefined),Potency,[7],inactive
COC(=O)N1[C@H](C)C=C[C@]1(Cc1ccccc1)C(=O)NCc1ccccn1,outcome,[1],inactive
same,Potency,[2],inactive
COC(=O)[C@@]1(C)C=C[C@@H](Cc2ccccc2)N1C(C)=O,outcome,[1],inactive
same,Potency,[2],inactive
O=C(COC(=O)c1ccc(F)cc1F)Nc1ncccn1,Potency,[3],5.97 µM (active)
same,outcome,[8],inactive
same,Potency,[4],21.2 µM (active)
same,Potency,[5],37.9 µM (active)
Cc1ccc(C(=O)[C@@H]2[C@H]3C4COC(O4)C(=O)[C@@H]3[C@H]3C=Cc4ccccc4N32)cc1 (some centres undefined),Potency,[9],25.1 µM (active)
same,Potency,[2],inactive
same,Potency,[7],inactive
CC(C)=CCC/C(C)=C/COc1c2occc2cc2ccc(=O)oc12,Potency,[2],inactive
same,Potency,[7],inactive
CC1(C)CC[C@]2(C(=O)O)CC[C@]3(C)C(=CCC4[C@@]5(C)CC[C@H](O)C(C)(C)[C@@H]5CC[C@]43C)C2C1 (some centres undefined),Potency,[9],inactive
same,Potency,[7],inactive
C=C1C(=O)OC2C[C@@]3(C)CCCC(=C)[C@@H]3CC12 (some centres undefined),Potency,[9],10 µM (active)
same,Potency,[7],inactive
COc1ccc2c(c1OC)C(Cc1ccccc1)N1CCc3cc4c(cc3C1C2)OCO4 (centres undefined),Potency,[9],1 µM (active)
same,Potency,[2],inactive
same,Potency,[7],inactive
C[C@H](CCC(=O)O)[C@H]1CC[C@@H]2[C@H]3CC[C@H]4C[C@H](O)CC[C@]4(C)[C@@H]3CC[C@@]21C,Potency,[7],inactive
COc1cc(/C=C/C(=O)c2cccs2)cc(OC)c1OC,Potency,[2],inactive
same,Potency,[7],inactive
O=c1cc(-c2ccccc2)oc2cc(O[C@@H]3O[C@H](CO)[C@@H](O)[C@H](O)[C@H]3O)c(O)c(O)c12,Potency,[9],inactive
same,Potency,[7],inactive
C=C(CO)C1Cc2c(ccc3c(=O)c4c(oc23)COc2cc(OC)c(OC)cc2-4)O1 (centres undefined),Potency,[9],inactive
same,Potency,[7],inactive
Cc1cccc(-c2cc(=O)c3cc(C)ccc3o2)c1,Potency,[9],3.98 µM (active)
same,Potency,[2],inactive
same,Potency,[7],inactive
O=C(/C=C/c1ccc(OCc2ccccc2)cc1)c1cccs1,Potency,[9],inactive
same,Potency,[7],inactive
O=c1c(O)c(-c2ccc(O)c(O)c2)oc2c(OC[C@@H]3O[C@@H](O)[C@@H](O)[C@H](O)[C@H]3O)c(O)cc(O)c12,Potency,[9],inactive
same,Potency,[7],inactive
CC(C)=CCC/C(C)=C\COc1c2ccoc2cc2oc(=O)ccc12,Potency,[9],0.794 µM (active)
same,Potency,[2],inactive
same,Potency,[7],inactive
CC(=O)Nc1ccc(-c2nc3ccc(Cl)cc3[nH]2)cc1,Potency,[9],inactive
same,Potency,[7],inactive
CC(=O)OCC1OC(Oc2cc(OC(C)=O)c3c(=O)cc(-c4ccc(OC(C)=O)c(OC(C)=O)c4)oc3c2)C(OC(C)=O)C(OC(C)=O)C1OC(C)=O (centres undefined),Potency,[9],3.98 µM (active)
same,Potency,[2],inactive
same,Potency,[7],inactive
COc1ccccc1-c1oc2ccccc2c(=O)c1O,Potency,[9],25.1 µM (active)
same,Potency,[2],inactive
same,Potency,[7],inactive
COc1ccc(-c2coc3cc(OC4OC(CO)C(O)C(O)C4O)cc(O)c3c2=O)cc1 (centres undefined),Potency,[9],inactive
same,Potency,[7],inactive
O=C(Cc1ccc(Cl)cc1)c1c(O)cc(O)cc1O,Potency,[9],5.01 µM (active)
same,Potency,[2],inactive
same,Potency,[7],inactive
O=C(/C=C/c1ccc2c(c1)OCO2)c1cccs1,Potency,[9],0.501 µM (active)
same,Potency,[2],inactive
same,Potency,[7],inactive
CC(=O)OC1CCC2(C)C(CCC3(C)C2C(=O)C=C2C4CC(C)(C(=O)OCCN5CCCCC5)CCC4(C)CCC23C)C1(C)C (centres undefined),Potency,[9],inactive
same,Potency,[7],inactive
COc1ccc(/C=C/C(=O)c2ccc(C)s2)cc1,Potency,[9],inactive
same,Potency,[7],inactive
COc1ccccc1CC(Cc1nc2ccccc2[nH]1)c1nc2ccccc2[nH]1 (centres undefined),Potency,[9],1.58 µM (active)
same,Potency,[2],inactive
same,Potency,[7],inactive
Cc1cccc(-c2cc(=O)c3cc(Br)ccc3o2)c1,Potency,[9],12.6 µM (active)
same,Potency,[2],inactive
same,Potency,[7],inactive
OC1CCC2Cc3ccccc3N=C12 (centres undefined),Potency,[9],inactive
same,Potency,[7],inactive
O=c1cc(-c2cccc(O)c2)oc2cccc(O)c12,Potency,[9],7.94 µM (active)
same,Potency,[2],inactive
same,Potency,[7],inactive
C[C@@H]1O[C@@H](OC[C@H]2O[C@@H](Oc3c(-c4cccc(O)c4O)oc4cc(O)cc(O)c4c3=O)[C@H](O)[C@@H](O)[C@@H]2O)[C@H](O)[C@H](O)[C@H]1O,Potency,[9],inactive
same,Potency,[7],inactive
O=C(O)[C@H]1[C@H]2C[C@H]3c4[nH]c5ccccc5c4CCN3C[C@@H]2CC[C@@H]1O,Potency,[2],inactive
same,Potency,[7],inactive
CC[C@@H]1CN2CCc3cc(OC)c(OC)cc3[C@@H]2C[C@@H]1C[C@H]1NCCc2cc(OC)c(OC)cc21,Potency,[2],inactive
same,Potency,[7],inactive
COC(=O)CC[C@@H](C)[C@H]1CC[C@H]2[C@@H]3CC[C@@H]4C[C@H](O)CC[C@]4(C)[C@H]3C[C@H](O)[C@]12C,Potency,[9],inactive
same,Potency,[7],inactive
CC12CCC3c4ccc(O)cc4CCC3C1CCC2=O (centres undefined),Potency,[7],inactive
same,Potency,[10],inactive
CC(=O)OC1CCC2(C)C3CCC4(C)C(CC5CCCCC54C(C)=O)C3CC(=O)[C@@]2(O)C1 (some centres undefined),Potency,[9],10 µM (active)
same,Potency,[2],inactive
same,Potency,[7],inactive
COc1ccc(C(=O)C2C3C4COC(O4)C(=O)C3C3C=Cc4ccccc4N32)c(OC)c1 (centres undefined),Potency,[9],31.6 µM (active)
same,Potency,[2],inactive
same,Potency,[7],inactive
CNC(=O)Oc1ccc2c(c1)C1(C)CCN(C)C1N2C (centres undefined),Potency,[9],inactive
same,Potency,[7],inactive
Clc1ccc2nc(-c3ccccc3)[nH]c2c1,Potency,[9],12.6 µM (active)
same,Potency,[2],inactive
same,Potency,[7],inactive
CC1=CC(=O)C2=C(C)CCC3C(C)C(=O)OC3C12 (centres undefined),Potency,[7],inactive
CC1CC2(C)Oc3ccccc3C3OCC1(COC(=O)Nc1ccccc1)C(C)C32 (centres undefined),Potency,[9],10 µM (active)
same,Potency,[2],inactive
same,Potency,[7],inactive
C[C@H]1[C@H](C)CC[C@]2(C(=O)O)CC[C@]3(C)C(=CCC4[C@@]5(C)C[C@@H](O)[C@H](O)[C@@](C)(CO)[C@@H]5CC[C@]43C)[C@H]12 (some centres undefined),Potency,[2],inactive
same,Potency,[7],inactive
Cc1ccc(CC(Cc2nc3ccccc3[nH]2)c2nc3ccccc3[nH]2)cc1 (centres undefined),Potency,[9],1.26 µM (active)
same,Potency,[2],inactive
same,Potency,[7],inactive
COc1cc([C@@H]2c3cc4c(cc3C(OC3OC5COC(C)OC5C(O)C3O)C3COC(=O)[C@@H]32)OCO4)cc(OC)c1O (some centres undefined),Potency,[7],inactive
